Source: PubChem BioAssay (National Center for Advancing Translational Sciences (NCATS))
Only some compounds are listed: those with a hit (about 12% of all), similar ones and a draw of the others.
BAZ2B inh – inhibitors of human BAZ2B bromodomain; Q9UIF8; AlphaScreen BAZ2B-H3K14Ac peptide displacement; AID 504333; actives 4.4% (n = 360,000); Potency, µM (highest dose often 114 µM), for inactives: at the top dose activity change, negative = inhibition, hits mostly inhibitors; note: % is set by controls: 0 for no effect and ±100 for the full control effect; nearly all actives have a fitted effect of over 60% in size
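Compounds, titrated to a top concentration of 110 uM, were incubated 30 min at room temperature with preformed BAZ2B/acetyl-K14 H3 peptide complex (50 nM each). Proximity signal was measured by AlphaScreen after 20 min with beads.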
JMJD2A Tudor inh – blocks the human JMJD2A Tudor domain | actives 4.4% (n = 390,000) | AlphaScreen JMJD2A-Tudor / H3K4me3 peptide binding | AID 504339 | O75164 | Potency, µM (titrated, usually from 114 µM), inactives show at the highest dose activity change, negative = inhibition, usual class: inhibitors; note: % is set by controls: 0 for no effect and ±100 for the full control effect; nearly all actives have a fitted effect of over 50% in size
Target sequence (O75164 whole entry, looked up, the tested form may be a part): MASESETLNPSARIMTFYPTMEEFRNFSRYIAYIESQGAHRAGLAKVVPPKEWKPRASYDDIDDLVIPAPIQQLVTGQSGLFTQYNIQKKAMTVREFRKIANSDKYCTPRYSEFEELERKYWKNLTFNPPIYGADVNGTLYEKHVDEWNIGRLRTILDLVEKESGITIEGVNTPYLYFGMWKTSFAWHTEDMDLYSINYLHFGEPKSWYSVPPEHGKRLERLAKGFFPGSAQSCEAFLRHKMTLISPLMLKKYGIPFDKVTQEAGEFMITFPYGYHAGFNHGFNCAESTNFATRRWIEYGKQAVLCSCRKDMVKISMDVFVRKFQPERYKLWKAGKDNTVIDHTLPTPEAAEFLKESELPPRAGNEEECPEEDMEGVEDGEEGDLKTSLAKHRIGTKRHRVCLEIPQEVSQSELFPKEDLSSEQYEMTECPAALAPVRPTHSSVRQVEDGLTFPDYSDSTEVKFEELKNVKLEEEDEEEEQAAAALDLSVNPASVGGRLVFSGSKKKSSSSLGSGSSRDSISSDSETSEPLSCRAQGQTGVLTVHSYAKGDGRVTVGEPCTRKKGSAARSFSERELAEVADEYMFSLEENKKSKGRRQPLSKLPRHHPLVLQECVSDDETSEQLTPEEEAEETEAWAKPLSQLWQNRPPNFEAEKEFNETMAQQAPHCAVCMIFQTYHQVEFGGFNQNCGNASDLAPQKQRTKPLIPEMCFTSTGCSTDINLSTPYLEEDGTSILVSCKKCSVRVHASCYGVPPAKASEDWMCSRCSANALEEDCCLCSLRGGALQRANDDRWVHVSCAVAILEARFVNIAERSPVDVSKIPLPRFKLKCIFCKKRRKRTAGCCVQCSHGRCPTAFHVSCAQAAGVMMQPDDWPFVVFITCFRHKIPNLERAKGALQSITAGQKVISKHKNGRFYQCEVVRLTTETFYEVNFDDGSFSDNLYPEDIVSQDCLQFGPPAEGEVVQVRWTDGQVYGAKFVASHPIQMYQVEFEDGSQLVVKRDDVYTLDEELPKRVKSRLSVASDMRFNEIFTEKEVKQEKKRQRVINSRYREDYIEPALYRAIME
G9a block – blocks human histone lysine methyltransferase G9a | AID 504332 | G9a H3K9 monomethylation, AlphaScreen, 2 h | actives 8.8% (n = 350,000) | Q96KQ7 | Potency, µM (highest dose often 102 µM), inactives show at the highest dose activity, negative = inhibition, most hits filed as inhibitors; note: % is set by controls: 0 for no effect and ±100 for the full control effect; nearly all actives have a fitted effect of over 75% in size
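Step 1: enzyme (final 20 nM) with compound, 15 min RT. Step 2: substrate peptide 500 nM and SAM 20 uM, 2 h RT. Step 3: anti-H3K9me1 antibody and AlphaScreen beads, 10 min, then plate read.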
HP1b binding inh – blocks HP1-beta chromodomain binding to methylated histone tails. Potency, µM (top dose mostly 114 µM), for the others: top-dose activity change, negative = inhibition, hits mostly inhibitors. actives 0.56% (n = 390,000). P83916. AlphaScreen HP1-beta / biotin-H3K9me3 peptide binding; note: nearly all actives have a fitted effect of over 70% in size
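AlphaScreen: HP1-beta (50 nM) preformed 30 min with biotin-H3(1-18)K9me3 peptide (50 nM) in PBS pH 7.4, 0.01% Tween-20. Compound added for 30 min at RT, then streptavidin donor/nickel chelate acceptor beads (10 ug/mL) for 30 min.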
Sfp inh – blocks B. subtilis Sfp PPTase activity; Q9F4F7; Biochemical Sfp PPTase activity, qHTS; Potency, µM, for inactives: largest response in the series, negative = inhibition, hits mostly inhibitors; actives 3.5% (n = 310,000);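 note: the enzyme is Sfp with the accession as filed and its product quenches rhodamine fluorescence; 0% = enzyme reaction without inhibitor and -100% = no enzyme wells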
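After 15 min at room temperature with compound, 15 nM Sfp received 5 uM rhodamine-CoA plus 12.5 uM BHQ-2-ybbR (50 mM Hepes pH 7.6, 10 mM MgCl2). Rate came from the fluorescence difference over 30 min, ex 525/em 598 nm.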
* hit, by the source's call; ? = inconclusive; . = not tested or not shown; ! = not active in a repeat; [ ] = dose if it differs, or a comment. Calls come from the whole dose curve; as a rule, active = well fitted curve in the direction sought with a large enough effect; inconclusive = small, poorly fitted or top-dose-only effect, or another doubt; inactive = no such curve, though single readings can be large; an effect the other way counts as inactive or inconclusive. Potency is the fitted concentration of half-maximal effect.

SMILES	BAZ2B inh	JMJD2A Tudor inh	G9a block	HP1b binding inh	Sfp inh
O=c1cc(-c2ccccc2)oc2c(O)c(O)ccc12	.	.	-113%[2.33 µM]	.	-91%
CN(Cc1ccccc1)/C(=N/O)c1cccc(Cl)c1	-7%	-7%	0%	27%	8%
CC1(C)Cc2c(c(N3CCOCC3)nc3snc(Br)c23)CO1	-6%	?	?	37%	45µM*
O=C(Nc1ccccc1)Nc1ccc2ccccc2c1	1%	-3%[11.4 µM]	?	49%	10%
COc1ccc(CNc2ncc(-c3ccc(F)cc3)n2C)c2ccccc12	50µM*	20µM*	10µM*	?	-22%
COCCN(CC(=O)Nc1cccc(S(=O)(=O)N2CCCC2)c1)Cc1nc2ccccc2c(=O)[nH]1	12%	-22%	50µM*	15%	.
COc1cccc2c1Oc1ncccc1N(C(=O)Nc1ccc(F)c(Cl)c1)C2	37%[57.1 µM]	-16%	7%[59 µM]	37%	.
Cc1ccc(C)c(NC(=S)NCCSc2ccc(Cl)cc2)c1	?	-13%	2%[59 µM]	30%	15%
CN1CCN(C(=S)NC(=O)c2ccco2)CC1	?	16µM*	50µM*	4%	56µM*
CNC(=O)CSc1n[nH]c(-c2cc(Cl)ccc2OC)n1	-8%	4%	-27%	22%	20%
Cc1ccc2nc(NC(=S)NC(=O)c3ccc(OC(C)C)cc3)sc2c1	56µM*	-5%	.	22%	-93%
C[C@@H]1CCC[C@]2(C)CCCC[C@@]12O	.	.	.	.	1%
CC(=O)Nc1ccc(NC(=O)c2ccc(COc3ccc(Cl)cc3Cl)o2)cc1	1%	-9%	7%[59 µM]	31%	.
Cc1nnc(SCC(=O)NNC(=O)c2ccc(Cl)cc2)s1	-10%	-10%	11%[59 µM]	13%	16%
O=C(Nc1ccc(N2CCC(N3CCCCC3)CC2)c(C(=O)O)c1)c1ccc(Br)cc1	79µM*	?	-31%[59 µM]	14%	.
CCCC(C)c1nnc(NC(=O)CS(=O)(=O)Cc2ccccc2)s1 (centres undefined)	-6%	-29%	8.9µM*	?	-29%
Cc1nn(-c2ccccc2)c2c1N(CCCC(=O)NCc1ccc(N(C)C)cc1)C(=O)CS2	?	56µM*	?	-18%	.
Cn1c(-c2sccc2OCc2ccc(Cl)cc2Cl)n[nH]c1=S	?	-17%[11.4 µM]	3.2µM*	-16%	3%
NC(=O)CC1NC(=O)c2ccccc21 (centres undefined)	1%	-16%	20%	14%	15%
CCNc1nc(NC(C)C)nc(NS(=O)(=O)c2ccc(C)cc2)n1	-30%	4%	14%[59 µM]	54%	13%
Cc1ccc(-n2c(=S)[nH]c3sc4c(c3c2=O)CCC4)cc1	-20%	-34%	45µM*	10%	-29%
Cc1ccc(C(=O)C(C)OC(=O)Cn2[nH]c(=O)c3ccccc3c2=O)cc1 (centres undefined)	-18%	-13%	17%	16%	16%
Cc1ccc2c(c1C)NC(C(=O)O)C1CC=CC21 (centres undefined)	7.1µM*	7.9µM*	8.9µM*	11µM*	45µM*
CC1(C)CC(C)(c2ccc(O)cc2O)N(c2cccc(Cl)c2)C(=S)N1 (centres undefined)	?	?	?	-14%	27%
O=S(=O)(O)c1ccc(NN=Cc2ccccc2O)cc1	.	100µM*	.	1%[57 µM]	.
SMILES	BAZ2B inh	JMJD2A Tudor inh	G9a block	HP1b binding inh	Sfp inh
CC(O)CN(Cc1cccc(Cl)c1)CC(C)O (centres undefined)	56µM*	3.5µM*	?	-25%	-3%
CN1CCc2cc(Cl)c(O)cc2[C@@H](c2ccccc2)C1	-8%	-18%	-32%[59 µM]	4%	14%
COc1cc(C(C(=O)NCC2CCCO2)N(C(=O)Cn2nnc3ccccc32)c2ccc(OC)c(OC)c2)ccc1O (centres undefined)	2%	0%	25%[59 µM]	28%	15%
COc1cc(C(=O)Nc2cccc(NC(=O)c3ccccc3)c2)cc(OC)c1OC	-26%	-23%	-8%	61%	35%
N#C/C(=C\c1ccc(N2CCOCC2)o1)C(=O)NCCc1ccccc1	-27%	-32%	32µM*	21%	5%
COc1ccc(N2CCN(S(=O)(=O)c3ccc(Cl)s3)CC2)cc1	-17%	-10%	-25%	-5%	-5%
CC(C)CC(=O)Nc1ccc(C(=O)NNC(=S)NC(=O)C2CCCCC2)cc1	10%	89µM*	?	18%	10%
CC(C)CNC(=O)CSc1nnc(CN2CCCCCC2=O)n1-c1ccccn1	.	-4%	-8%[59 µM]	-7%	13%
COC(=O)C/C=C\[C@@H](C)[C@@H](/C=N\O[C@@H]1O[C@H](COC(C)=O)[C@@H](OC(C)=O)[C@H](OC(C)=O)[C@H]1OC(C)=O)NS(=O)(=O)c1ccc(C)cc1	.	.	.	.	0%
COCc1cc(=O)[nH]c(=S)[nH]1	-30%	13µM*	4.5µM*	17%	13µM*
N[C@H](C(=O)O)c1ccc(C(=O)O)cc1	.	.	34%[59 µM]	.	45µM*!
Cc1cccn2c(=O)c3cc(C(=O)N(Cc4ccccc4)C(C)C)sc3nc12	94%	78%	91%[59 µM]	139%	.
N#Cc1c(-c2cccs2)nc(SCc2ccc(Cl)cc2)[nH]c1=O	?	?	-25%	-28%	79µM*
COc1ccc(S(=O)(=O)N(C)C(C)CCc2ccco2)cc1 (centres undefined)	-27%	-9%	79µM*	12%	-18%
CN(C)CCN(C(=O)c1ccc(S(=O)(=O)N(C)CC2CCCO2)cc1)c1nc2cc3c(cc2s1)OCO3 (centres undefined)	-38%	?	?	-12%	-3%
C=CCNC(=S)/N=c1/ccccn1C	-14%	4%	35µM*	17%	-29%
CCC(c1c(C)[nH]oc1=O)c1c(C)[nH]oc1=O	-97%	25µM*	?	-4%	-18%
CC(=O)N1CCCc2cc(S(=O)(=O)Nc3ccc4c(c3)OCO4)ccc21	-4%	-21%	50µM*	10%	-6%
CCCOc1ccc(C2C(=O)N(C3CCCCCC3)CC(=O)N2CCCOCC)cc1OC (centres undefined)	-1%	-15%	-4%[59 µM]	11%	.
O=C(NCCCNC(=O)c1cncc(O)c1)c1cncc(O)c1	?	-2%[11.4 µM]	50µM*	35%	1%
COCCCNCc1cc(C)n(-c2cc(S(=O)(=O)N3CCOCC3)ccc2N2CCCC2)c1C	.	79µM*	.	?	.
